The whole screen tested about 48,000 compounds, of which about 13,000 (27%) showed an effect of 50% or more. The list shows a part of the results.
These compounds were tested on Wolbachia pipientis (assay: Anti-Wolbachia Cell-Based Screen). Conditions: 5 µM.
Assay type: functional
Set-up: scale not given: in the data most compounds retested in dose-response had high values

Row | Compound | Percent Effect [%]
1 | COc1ccc2c(c1)OCC(Cc1ccc(C)nc1N)C2 (stereo not drawn) | 95.38
2 | COCCn1cc2c(n1)C(CNC(=O)c1cc(C)[nH]c1C)OCC2 (stereo not drawn) | 94.61
3 | O=C(NCCN1CCOCC1)c1cc(-c2ccc3c(c2)CCO3)n[nH]1 | 2.601
4 | CCc1ccc(S(=O)(=O)N2CCCC(c3ncc[nH]3)C2)s1 (stereo not drawn) | -13.86
5 | CCCN1CCCn2c(nc(CNC(=O)c3nccn3C)cc2=O)C1.O=C(O)C(F)(F)F | -4.018
6 | COc1ccc(CCC(=O)N2CCCC(n3cncn3)C2)cc1 (stereo not drawn) | 106.9
7 | COc1cccc(COCC(O)CN2CC(n3cccn3)C2)c1 (stereo not drawn) | -10.3
8 | c1ccc(CCCn2ccnc2-c2cn(C3CCNCC3)nn2)nc1 | 103.3
9 | CC(C)(C)c1ncc(CNCC2CCCN2c2cccnn2)s1 (stereo not drawn) | 130.1
10 | O=C(CCn1cncn1)NCC1CCOC1 (stereo not drawn) | 0.0368
11 | NC(=O)NCC1CCCCN1C(=O)c1ccc(Br)s1 (stereo not drawn) | 13.78
12 | Cc1nc(N2CCOc3ccc(CO)cc3C2)c2c(C)noc2n1 | -4.645
13 | Cc1cc(NS(=O)(=O)CC2CCCCO2)ccc1F (stereo not drawn) | 4.819
14 | Cc1nn(C(C)C)c(C)c1NC(=O)c1cccnc1 | 6.145
15 | COCc1cnc2n1CCN(S(=O)(=O)c1c(C)nn(C)c1C)C2C (stereo not drawn) | -6.968
16 | CC(C)c1nccn1C1CCCN(C(=O)c2ccc3c(c2)OCO3)C1 (stereo not drawn) | -3.611
17 | Cc1cc(-c2nc(C3(NC(=O)OC(C)(C)C)CCC3)no2)on1 | 26.17
18 | CO[C@@H]1CCN(C(=O)c2cnoc2C)[C@H]1Cc1ccccc1 | -17.67
19 | CS(=O)(=O)NCCn1ccc(-c2cccs2)n1 | -6.394
20 | O=C(Cc1ccc2c(c1)OCCO2)N1CCCC(n2cccn2)C1 (stereo not drawn) | 7.45
21 | Cc1nn(C(C)C)c(C)c1S(=O)(=O)Nc1cccc(C(=O)O)c1 | 0.846
22 | O=C(O)[C@H]1OCC(=O)N(Cc2cccc(Cl)c2)[C@@H]1c1ccccc1 | 97.67
23 | O=C(O)c1csc(S(=O)(=O)N2CCCc3cccc(OC(F)F)c32)c1 | -29.54
24 | CSc1cc2c(cc1NC(=O)NCCn1ccnc1)OCCO2 | 8.638
25 | O=C(O)C(F)(F)F.c1cnc(N2CC[C@@H](OCC3CC3)[C@@H]2Cc2cccnc2)nc1 | 125.6
26 | O=C(CCCNc1ncccn1)N1CCCC(n2cccn2)C1 (stereo not drawn) | 2.216

Row | Compound | Percent Effect [%]
27 | COCCCNC(=O)Nc1ccc(F)c(C(N)=O)c1 | 133.6
28 | CCCC(NC(=O)c1cc(C2CC2)[nH]n1)c1nnc2ccccn12 (stereo not drawn) | 4.911
29 | O=C(O)C(F)(F)F.O=C(O)C(F)(F)F.O=C(O)C(F)(F)F.c1cncc(COCc2cncc3c2CCN(Cc2ccoc2)C3)c1 | 108.7
30 | CN1CC[C@]2(CN(C(=O)[C@H]3CCCO3)C[C@H]2c2ccccc2)C1=O | -10.86
31 | CN(C)S(=O)(=O)c1ccc(CN2CCCC2CO)o1 (stereo not drawn) | -8.26
32 | NC1C=C(C(F)(F)F)NC=C1c1ccccc1 (stereo not drawn) | 86.08
33 | Cn1cc(CCCNC(=O)NC2CCN(c3ccccc3)C2=O)cn1 (stereo not drawn) | 20.77
34 | COCCn1cc(CC(=O)Nc2nc3c(s2)CCC3)c2ccccc21 | 108.7
35 | Cc1cnc(N2CCc3c(CN(C)Cc4ccco4)cncc3C2)nc1 | 78.05
36 | Cc1nc(C)c(CC(=O)N2C[C@@H](C(=O)O)[C@H](c3ccccc3C)C2)s1 | -4.112
37 | COc1c(CNCc2ccccc2Cn2cccn2)c(C)nn1C | 10.98
38 | Cc1ccc(C(=O)N(Cc2cccc(F)c2)C2CC2)c(=O)[nH]1 | -0.8552
39 | Cc1cnc(C(=O)NCc2ccnc(N(C)C)c2)cn1 | 122.7
40 | COc1ccc(N2CCC(NCc3csc(C(C)C)n3)CC2)cc1 | -0.6873
41 | Cc1ccc(CN2C[C@H]3C[C@H](C(=O)NCc4cccnc4)[C@@H](C2)O3)cc1 | 0.7721
42 | COc1ccc(CNC(Cn2cncn2)c2ccccc2)cc1C (stereo not drawn) | -2.513
43 | CCOCC(=O)N(Cc1ccco1)c1ccc(OC)c(F)c1 | -17.42
44 | CCc1ccc(C(=O)N(CC(F)(F)F)C2CCCOC2)o1 (stereo not drawn) | 5.996
45 | CS(=O)(=O)N1CC2(CCN(CC3CC3)C2)Cc2ccccc21 (stereo not drawn) | 119.1
46 | Cl.NC1CCN(C(=O)c2c(F)cccc2Br)CC1 | 2.266
47 | CC(=O)N1CC[C@@]2(O)CCCC[C@H]2[C@@H]1c1ccc2c(c1)OCO2 | 121.2
48 | O=C(Nc1ccccc1OC(F)F)C1=NN(c2ccccc2)C(=O)CN1 | 6.158
49 | COc1cc(C)c(C(C)NC(=O)c2cccnc2N(C)C)cc1OC (stereo not drawn) | 0.4558
50 | CCCn1cnc2c1CN(C(=O)c1ccc(F)cc1)[C@H](C(=O)OC)C2 | 6.422
51 | CC[C@@H](c1ccccc1)n1c(CN)n[nH]c1=O | 112.8
52 | CN(C)CC1CSCCCN1C(=O)c1ccc(C(C)(C)C)cc1 (stereo not drawn) | 10.83

Row | Compound | Percent Effect [%]
53 | c1ccc2c(Cc3nnc([C@H]4CCN(CC5CC5)C4)o3)c[nH]c2c1 | -3.432
54 | COCC(=O)N1CC[C@@H]2O[C@H](COCc3csc(C)n3)CC[C@@H]21 | 4.421
55 | CCc1nc(C)cc(NC(C)C(=O)Nc2cc(F)ccc2C)n1 (stereo not drawn) | 4.426
56 | NC(=O)c1nnn(-c2ccc(Br)cc2)n1 | 2.849
57 | NC(=O)Cc1ccc(OCc2noc(C(=O)N3CCCC3)n2)cc1 | 130.8
58 | CCc1cnc(CN(C)C(=O)NC2CCN(c3ccccc3)C2)s1 (stereo not drawn) | 0.02013
59 | Cn1cccc1C(=O)NCc1cn2c(n1)CN(c1ncccn1)CC2 | -46.58
60 | CCN1CCC2(CN(C(C)=O)CC23CCN(C(=O)N(C)C)CC3)C1=O (stereo not drawn) | -7.709
61 | CN1CCC2(CCN(CC3CCOCC3)CC2)C1=O.O=C(O)C(F)(F)F | -1.769
62 | CC(C)C1COC2(CCN(Cc3ccco3)CC2)C1.O=C(O)C(F)(F)F (stereo not drawn) | 8.563
63 | COc1ccc(N(Cc2ccco2)C(=O)COC(C)C)cc1F | -7.109
64 | CCCC(C#N)NC(=O)CCCOc1cccc(C(C)=O)c1 (stereo not drawn) | 17.87
65 | CC(C)C(NC(N)=O)C(=O)N1CCN(c2ccccc2Cl)C(=O)C1 (stereo not drawn) | 3.196
66 | CCC(CC)c1cc(CNC(=O)N2CCCC(N(C)C)C2)on1 (stereo not drawn) | -19.35
67 | Cc1ccc(C)c(OC2CCN(C(=O)CNc3ccccc3Cl)CC2)c1 | 209.6
68 | O=c1n(CCNCc2cccc3ccccc23)nc2ccccn12 | 89.88
69 | O=C(COc1ccc(C(F)(F)F)cc1)NS(=O)(=O)c1cccnc1 | -2.745
70 | COc1ccc(CNC(=O)N2CCc3sccc3C2)cc1O | 11.16
71 | CNC(=O)NC(=O)C(C)N1CCC(c2c[nH]c3ccc(OC)cc23)CC1 (stereo not drawn) | 1.858
72 | CC(CNC(=O)Nc1ccc(N(C)C)nc1)Cn1cccn1 (stereo not drawn) | 10.01
73 | O=C(CC1CCCO1)N1CCCN(c2cccnn2)CC1 (stereo not drawn) | 79.43
74 | CC(NC(=O)N1CCCN(Cc2cccs2)CC1)c1cccnc1 (stereo not drawn) | -8.61
75 | CCS(=O)(=O)N1CCc2ccc(NC(=O)Nc3cccc(SC)c3)cc21 | 9.677
76 | CNC(=O)NC(=O)CN(CC(C)O)c1ccccc1 (stereo not drawn) | 1.255
77 | COC(=O)N1CC(C)=C(C)CN1C(=O)Nc1ccc(Cl)c(Cl)c1 | 93.89
78 | O=S(=O)(Nc1ccon1)c1cc(Cl)cc2c1OCC2 | 4.815

Row | Compound | Percent Effect [%]
79 | CSc1cccc(NC(=O)N2CCCC(CNC(=O)c3ccco3)C2)c1 (stereo not drawn) | -2.877
80 | Cc1ccc(C(CNCc2cccn2C)N2CCOCC2)s1 (stereo not drawn) | 12.06
81 | CC(C)c1nn(C)c(N2CCOCC2)c1CNC(C)c1cccs1 (stereo not drawn) | 1.351
82 | COc1ccc(S(=O)(=O)NCCC(O)c2cccs2)c(C)c1 (stereo not drawn) | -2.091
83 | O=C1CCCN1CC1CN(C(=O)N2CCOCC2)Cc2nccn2C1 (stereo not drawn) | 4.749
84 | CCN(CC1CCOC1)C(=O)NCc1ccc(-n2cncn2)nc1 (stereo not drawn) | 19.04
85 | CNc1cc(C)nc(NC2CCCN(C3Cc4ccccc4C3)C2)n1 (stereo not drawn) | 9.514
86 | c1cnnc(-c2noc(COCC3CCCO3)n2)c1 (stereo not drawn) | -7.3
87 | NC[C@H]1CC[C@H](C(NC(=O)c2ccccn2)c2ccccn2)CC1 (stereo partly drawn) | -2.81
88 | OC1CN(Cc2cccc(N3CCOCC3)c2)Cc2ccccc21 (stereo not drawn) | -36.91
89 | CCS(=O)(=O)N1CCC(c2nnc(Cn3cccn3)n2C2CC2)CC1 | -1.644
90 | CC(C)S(=O)(=O)C(C)C(=O)Nc1ccc2oc(C3CC3)nc2c1 (stereo not drawn) | -8.387
91 | Cc1cnc(NC(=O)c2cccc(CN(C)Cc3snnc3C)c2)s1 | -4.019
92 | O=C1N[C@@H]2CCN(C(=O)C3CC3)[C@@H]2C(=O)N1c1ccc(F)cc1 | -5.922
93 | Cc1nccn1-c1cc(CNS(=O)(=O)N2CCCC(C)C2)ccn1 (stereo not drawn) | 1.62
94 | NC(=O)c1cccc(OCC(=O)N2CCCC(n3ccnc3)C2)c1 (stereo not drawn) | 113
95 | O=C(Cc1cccnc1)N1CCC2(CCN(C3CCOC3)CC2)C1 (stereo not drawn) | 6.84
96 | Cc1ccc(CNC(=O)c2oc3ccccc3c2CN(C)C)n1C | -0.2654
97 | Cc1nc(CNC(=O)NCC(O)c2cccc(Cl)c2)cs1 (stereo not drawn) | -14.28
98 | CCOc1ncccc1CNC(=O)Nc1ccccc1 | 95.65
99 | CCn1cnc2c(c(Br)nn2C)c1=O | -4.609
100 | CNCC(=O)N1CCCC(c2ccnc(Nc3cnccn3)n2)C1 (stereo not drawn) | 90.62
101 | O=C(NCCNc1ncccn1)NCc1cccc(OC(F)F)c1 | -1.067
102 | c1ccc(-c2nc(CN3CCOC(Cn4cccn4)C3)no2)cc1 (stereo not drawn) | -5.165
103 | CCCN(C)C(=O)c1cc(S(=O)(=O)NCC)ccc1C | -9.376

Source: ChEMBL document CHEMBL3988442, “University of Dundee, Small-Polar-MMV Screening Library” (2021)
